Results filed as inconclusive are left out. Calls of active or inactive are those of the source. The call rests on the fitted dose curve; in most records, active means well fitted inhibition curve with a large enough effect; inconclusive means small, poorly fitted or top-dose-only effect; inactive means flat fitted curve, though single readings scatter.

Consider 40 molecules from PubChem BioAssay AID2733 (National Center for Advancing Translational Sciences (NCATS), 2010).

A short description of the assay: High Content Assay for Compounds that inhibit the Assembly of the Perinucleolar Compartment: PC3M Cytotoxicity. Conditions: PC3M cells, ATPLite luminescence viability, 24 h; series mostly up to 46.1 µM. The source says:
High Content Assay for Compounds that inhibit the Assembly of the Perinucleolar Compartment
NIH Chemical Genomics Center [NCGC]
NIH Molecular Libraries Probe Centers Network [MLPCN]
Assay Submitter (PI): Sui Huang, Northwestern University, Feinberg School of Medicine, Cell and Molecular Biology, Chicago, Illinois.
The perinucleolar compartment (PNC) is a non-membrane-bound nuclear subdomain that is associated with but structurally distinct from the nucleolus. The PNC is a heritable trait, in which the number of PNCs per cell in daughter cells often mimics that of their mother cells. The PNC is heterogeneous in shape, is stable through interphase, disassembles during mitosis, and reassembles in early G1. The PNC is concentrated with newly synthesized RNA polymerase III (pol III) RNAs (MRP RNA, RNAse P H1 RNA, hY RNAs[hY1, 2, 5], Alu RNA, and SRP [7SL] RNA) and RNA binding proteins (nucleolin, PTB, CUG-BP, KSRP, Raver1, Raver2, and Rod).
Extensive in vitro studies have shown that the PNC is unique to tumor cells and preferentially forms in tumor cells derived from solid tissues. Examination of cancer cell lines from various origins and malignant capacities has shown that PNC prevalence correlates with the malignancy of tumors and has the potential to be developed as a pan-cancer prognostic marker.
Although the PNC is associated with a DNA locus and a handful of components have been identified, much remains to be investigated regarding the structure and function of the PNC and its mechanistic link to cancer. We have previously shown that PNC prevalence reduction is a valid strategy to identify compounds that can be used to study the structure and function of the PNC. It is necessary, however, to create a screening platform that is able to test a large number of compounds in an automated fashion. Here we report the development and robustness of an automated whole-cell phenotypic image-based screening assay that is capable of identifying such compounds.
We conducted a followup assay to measure the effect of the lead candidates on cell health by measuring ATP levels (ATPLite). The highly metastatic PC3M-GFP reporter cell line was used in this study.
1. Cells at a density of 75-90% confluency in T175 flasks were harvested using 7 ml TrypLE Express cell dissociation reagent. After dissociation (5 minutes room temperature incubation) 10 ml of complete media was added to the TrypLE/cell suspension. The liquid was transferred to a 50 ml Conical tube and cells were pelleted at 1000 RPM for 5 min. Supernatant was removed and cells were resuspended to a final density of 150-200 cells/ul in complete media.
2. Cells were plated in 5 ul volume (2000 cells/well) into 1536 well White solid bottom plates and allowed to recover and adhere at 37 C in a humidified 5% CO2 incubator for 4 hours.
3. After 4 hour incubation, compound libraries (23 nl of 12.5 uM in columns 5-48) were transferred to the plates in duplicate using a 1536 well pintool. Camptothecin positive control (59 uM final) was added to column 2 and 1:3 dilutions of camptothecin was added to column 3. DMSO negative controls were present in columns 1 and 4.
4. After a 24 hour incubation in the 37 C incubator, all wells were treated with 3 ul of ATPLite reagent using a multidrop combi dispenser (ThermoFisher). Bubbles that formed during dispensing were removed by spinning the plates for 1 minutre at 1500 RPM on a table top centrifuge.
5. Luminescencent signal was detected on a Viewlux CCD based imager (PerkinElmer) with a clear filter and a 30 second integration time.
The PC3M cell line stably expressing the PTB-GFP was provided by Sui Huang of Northwestern University. The media and cell culture reagents were purchased from Invitrogen (Carlsbad, CA), ATPLite came from PerkinElmer.
For orientation: ATP-based viability assays read luminescence as a measure of living cells.
For the molecule `COc1ccc2nc3sc(C(=O)NCCCN4CCc5ccccc5C4)cc3cc2c1`, the Potency is 31.6 µM (active).
Consider `O=C(Nc1cccnc1)c1cccs1`, for which the Potency result was “inactive”.
The entry for `COC(=O)C1=C(C)N(c2ccc(Br)cc2)C(=O)/C1=C\c1ccco1` is “inactive”; for `O=[N+]([O-])c1cc(/C=N/Nc2nc3ccccc3[nH]2)c(O)cc1O` it is 7.94 µM (active); for `COC(=O)c1ccc(CSc2ccccc2C)o1` it is “inactive”.
`CCCCN(C(=O)Nc1ccc(Cl)cc1)C1CCN(C(C)=O)CC1`: the Potency entry is “inactive”.
The entry for `CCN(CC)c1ccc(N=Cc2ccccc2[N+](=O)[O-])cc1` is “inactive”.
The entry for `Cc1ccccc1C(=O)NNC(=S)Nc1cccc(C(F)(F)F)c1` is “inactive”.
Take `O=C(Nc1ccc(NC(=O)C2CC2)cn1)c1ccccc1Cl`: the Potency was 28.2 µM (active).
On to `COc1ccc(-c2nc(NC(=O)c3n[nH]c(=O)c4ccccc34)sc2C)cc1`, for which the Potency was 7.08 µM (active).
As for `Cc1c(NC(=O)COC(=O)c2cc(-c3ccc(-c4ccccc4)cc3)nc3ccccc23)c(=O)n(-c2ccccc2)n1C`, the Potency is 5.01 µM (active).
The figure for `Nc1ccc2c(c1)C(=O)C(=O)c1ccccc1-2` is 22.4 µM (active); for `O=C(NCc1ccco1)C1CCN(Cc2ccc(F)cc2)CC1` it is “inactive”; for `COc1ccc(-c2csc(NC(=O)c3ccc(OCC(=O)N4CCOCC4)c(OC)c3)n2)cc1` it is “inactive”.
In the case of `Cc1ccc(NC2=C/C(=N/S(=O)(=O)c3cccs3)c3ccccc3C2=O)cc1`, the Potency is 14.1 µM (active).
The entry for `COc1cc(/C=N/NC(=O)c2ccc(CSc3nc4ccccc4[nH]3)cc2)cc(OC)c1OC` is “inactive”; for `Cc1cccc(C)c1Nc1c(-c2ccc(N3CCOCC3)cc2)nc2ncccn12` it is “inactive”.
The figure for `CNC1=C(N(C(C)=O)c2ccc(Br)cc2)C(=O)c2ccccc2C1=O` is 8.91 µM (active); for `Cc1c(C#N)c(N)nc2c3c(sc12)NC(=O)CC3c1ccc(F)cc1` (stereo not given) it is “inactive”; for `O=C1C(=O)c2ccc(-c3ccccc3)cc2-c2ccccc21` it is 15.8 µM (active).
With `Cc1cc(SC(C)C(=O)Nc2ncc(Cl)cc2Cl)nc2ccccc12` (stereo not given), the Potency was 11.2 µM (active).
As to `CC(=O)Nc1cccc(Oc2ncnc3scc(-c4ccc(C)cc4)c23)c1`, the Potency result was “inactive”.
As for `CSc1nc(-c2ccc(C)cc2)nc(C(Cl)Cl)n1`, the figure is 31.6 µM (active); as for `CCc1ccc(S(=O)(=O)/N=C2/C=C(Sc3ncn[nH]3)C(=O)c3ccccc32)cc1`, 35.5 µM (active).
Consider `Cc1cc(C(=O)Cn2nnc3ccccc3c2=O)c(C)n1-c1ccccc1F`, for which the Potency is 7.94 µM (active).
Consider `O=C(N/N=C\c1ccc([N+](=O)[O-])s1)c1cncc(Br)c1`, for which the Potency is 25.1 µM (active).
Regarding `CCOC(=O)NC1(Nc2ccc(C)cc2)Oc2ccccc2O1`, the Potency entry is “inactive”.
In the case of `N=c1c2c(-c3ccccc3)c(-c3ccccc3)n(Cc3ccccc3)c2ncn1CCCO`, the Potency entry is “inactive”.
`O=S(=O)(Nc1cc(Sc2cccc3cccnc23)c(O)c2ccccc12)c1ccc(F)cc1`: the Potency was 15.8 µM (active).
The figure for `COc1ccccc1NC1=C(N2CCCCC2)C(=O)c2ccccc2C1=O` is 7.94 µM (active); for `Cc1cc[n+](C2=C([O-])c3ccccc3C(=O)/C2=N\S(=O)(=O)c2cccs2)cc1C` it is 25.1 µM (active); for `Cc1cc(C)c(S(=O)(=O)/N=C2/C=C(Sc3ncn[nH]3)C(=O)c3ccccc32)cc1C` it is 14.1 µM (active).
For `CC12CCC(C(=O)NC(c3ccccc3)c3ccccc3)(OC1=O)C2(C)C` (stereo not given), the Potency entry was “inactive”.
As for `CC(=O)c1ccc(-n2c(SCC(=O)c3c[nH]c4ccccc34)nc3ccccc3c2=O)cc1`, the entry is “inactive”; as for `COc1ccc(-c2cc(C#N)nc(N3CCN(C)CC3)n2)cc1`, “inactive”; as for `CCCNC1=C(N(C(C)=O)c2cccc(F)c2)C(=O)c2ccccc2C1=O`, 11.2 µM (active).
As for `Cc1cccc(NC2=C/C(=N/S(=O)(=O)c3cccs3)c3ccccc3C2=O)c1`, the Potency was 15.8 µM (active).
The entry for `Cc1ccc(NC(=S)NCCc2ccc(S(N)(=O)=O)cc2)cc1C` is “inactive”; for `CCCSc1cc(N2CCN(C)CC2)nc(-c2ccc(OC)cc2)n1` it is “inactive”; for `CCN=c1scc(-c2ccccc2)n1/N=C/c1ccccn1` it is 10 µM (active).
